HT1080NT lethal – qHTS for induction of synthetic lethality in tumor cells producing 2HG: qHTS for the HT-1080-NT fibrosarcoma cell line. HT-1080-NT fibrosarcoma viability, CellTiter-Glo ATP luminescence, 48 h. Potency, µM (doses to about 46.1 µM), for inactives: at the top dose activity, negative = less viability, hits mostly cytotoxic. 360,000 compounds, 1.6% hits. AID 686970, 2013;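 further: NT is the 2HG producing partner of a matched IDH1 knockdown line; 0% = DMSO-treated cells and -100% = media-only wells without cells; nearly all actives have a fitted effect of over 55% in size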
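HT-1080-NT fibrosarcoma cells (2HG-overproducing), 750 cells/well in RPMI with 5% FBS, dosed after 2 h and incubated 48 h at 37C. CellTiter-Glo luminescence normalized to DMSO and no-cell wells; concentration-response curves fitted and classed.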
DT40 TDP1 CPT – qHTS for Inhibitors of human tyrosyl-DNA phosphodiesterase 1 (TDP1): qHTS in cells in presence of CPT | chicken DT40 Tdp1-/-;hTDP1 cells + 20 nM CPT, ATP luminescence, 48 h | Potency, µM (top dose mostly 46.2 µM), for inactives: top-dose activity change, negative = growth inhibition, usual class: inhibitors | 420,000 compounds, 12% hits | AID 686979, 2013; further: nearly all actives have a fitted effect of over 55% in size
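Chicken DT40 Tdp1-/- cells stably complemented with human TDP1 were seeded at 400 cells/well in medium containing 20 nM camptothecin, exposed to pin-transferred compounds, and grown at 37 °C for at least 48 hr. Viability was read as ATP luminescence.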
KB-3-1 tox – qHTS assay for MDR1-selective chemotherapeutics: Primary screen using the parental adenocarcinoma cell KB-3-1; AID 1347075, 2019; 400,000 compounds, 1.4% hits; KB-3-1 viability, CellTiter-Glo ATP luminescence, 72 h; Potency, µM (doses to about 46.1 µM), most hits filed as cytotoxic; further: nearly all actives have a fitted effect of over 60% in size
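Parental KB-3-1 adenocarcinoma cells in phenol-red-free DMEM with 10% FBS were pin-treated with compounds at several concentrations, incubated 72 h at 37 °C, and viability read by CellTiter-Glo luminescence; concentration-effect curves were fitted after normalization.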
HT1080 IDH1KD tx – qHTS for induction of synthetic lethality in tumor cells producing 2HG: qHTS for the HT-1080-IDH1KD cell line; HT-1080 IDH1 knockdown viability, ATP luminescence, 48 h; Potency, µM (titrated, usually from 46.1 µM), without a hit: at the top dose activity, negative = toxicity, hits mostly cytotoxic; 360,000 compounds, 2% hits;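 further: 0% = DMSO wells and -100% = cell-free medium wells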
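CellTiter-Glo luminescence after 48 h compound exposure at 37 degrees C of IDH1-knockdown HT-1080 cells in 5% FBS RPMI. %Activity scaled between DMSO wells and cell-free media wells, with curves fitted and assigned curve classes.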
DT40 TDP1 no CPT – qHTS for Inhibitors of human tyrosyl-DNA phosphodiesterase 1 (TDP1): qHTS in cells in absence of CPT; Potency, µM (titrated, usually from 46.2 µM), for the others: at the top dose activity change, negative = growth inhibition, hits mostly inhibitors; 420,000 compounds, 15% hits; AID 686978, 2013; DT40 Tdp1-/- hTDP1 cells, no CPT, ATP luminescence, 48 h; further: nearly all actives have a fitted effect of over 55% in size
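Compound effects on proliferation are scored in DT40 Tdp1-/-;hTDP1 cells in the absence of CPT. ATP levels (CellTiter-Glo luminescence) are recorded after a ≥48 hr, 37 °C incubation.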
KB-V1 MDR tox – qHTS assay for MDR1-selective chemotherapeutics: Primary screen using the drug-selected MDR subline cells KB-V1. Potency, µM (titrated, usually from 46.1 µM), hits mostly cytotoxic. AID 1347076, 2019. 400,000 compounds, 3.4% hits. KB-V1 MDR cells viability, CellTiter-Glo, 72 h; further: nearly all actives have a fitted effect of over 60% in size
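Compound-treated KB-V1 multidrug-resistant cells, 72 h, 37 degrees C; viability by CellTiter-Glo. Fitted qHTS curves give the values.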
An asterisk follows results filed as active; ! = a repeat was not active; [ ] = remark or other dose. Compounds with a hit are over-represented: about 19% of the library has one in this group of screens. The call rests on the fitted dose curve; in most records, active means well fitted curve in the direction sought with a large enough effect; inconclusive means small, poorly fitted or top-dose-only effect, or another doubt; inactive means no such curve, though single readings can be large; an effect the other way counts as inactive or inconclusive. Unless noted, on the % scale 0 is the no-effect control and ±100 the full control effect; potency means the concentration at half of the fitted maximal effect.

Screening Cc1ccccc1Cn1cnc2c(oc3ccccc32)c1=O returned HT1080NT lethal -9.2%, DT40 TDP1 CPT inconclusive, KB-3-1 tox inactive, HT1080 IDH1KD tx -14.0%, DT40 TDP1 no CPT inconclusive and KB-V1 MDR tox inconclusive.
For COc1cccc(N2CCN(Cc3ccc(Cl)cc3)CC2)c1 the results were HT1080NT lethal 6.2%, DT40 TDP1 CPT -22.1%, KB-3-1 tox inactive, HT1080 IDH1KD tx -8.3%, DT40 TDP1 no CPT -21.0% and KB-V1 MDR tox 16.4µM*.
O[C@@H]1CCCC[C@@H]1N1CCC(c2ccccc2)CC1 was read as DT40 TDP1 CPT -2.8% and DT40 TDP1 no CPT 8.4%.
Cc1ccc(-c2nc3ccccc3c(=O)n2-c2cccc(O)c2)cc1 was read as HT1080NT lethal -4.2%, DT40 TDP1 CPT 2.31µM*, KB-3-1 tox inactive, HT1080 IDH1KD tx -0.3%, DT40 TDP1 no CPT 8.2µM* and KB-V1 MDR tox inactive.
Cc1cc(OC(C)C(=O)NCC(O)c2ccccc2)c2c3c(c(=O)oc2c1)CCCC3 (stereo not given) was read as HT1080NT lethal -6.6%, DT40 TDP1 CPT inconclusive, KB-3-1 tox inactive, HT1080 IDH1KD tx -3.5%, DT40 TDP1 no CPT inconclusive and KB-V1 MDR tox inactive.
Screening O=C(O)CSC(=S)N1CC2CC(C1)c1cccc(=O)n1C2 (stereo not given) returned HT1080NT lethal 10.9%, DT40 TDP1 CPT -0.6%, KB-3-1 tox inactive, HT1080 IDH1KD tx -2.2%, DT40 TDP1 no CPT inconclusive and KB-V1 MDR tox inactive.
Screening Cc1ccccc1-n1nc(C)c2c1NC(=O)CSC2c1ccccc1C(F)(F)F (stereo not given) returned DT40 TDP1 CPT 25.9µM*, KB-3-1 tox inconclusive, DT40 TDP1 no CPT inconclusive and KB-V1 MDR tox inactive.
C[C@H]1CN([C@@H](C)CO)C(=O)CCCn2nncc2CO[C@H]1CN(C)C(=O)Oc1ccc2ccccc2c1 was read as HT1080NT lethal 8.8%, DT40 TDP1 CPT 16.4µM*, KB-3-1 tox inactive, HT1080 IDH1KD tx -2.8%, DT40 TDP1 no CPT 9.2µM* and KB-V1 MDR tox inactive.
`COc1ccc(C(=O)N/N=C/C23CC[C@@H](O)CC2(O)CC[C@@H]2[C@@H]3CCC3(C)C(C4=CC(=O)OC4)CCC23O)cc1` (stereo not given in full) gave HT1080NT lethal inconclusive, DT40 TDP1 CPT -2.7%, KB-3-1 tox inconclusive, HT1080 IDH1KD tx inconclusive, DT40 TDP1 no CPT -1.2% and KB-V1 MDR tox inactive.
`CCc1nc2ccccc2c(=O)n1-c1ccc2ccccc2c1` gave HT1080NT lethal -5.9%, DT40 TDP1 CPT inconclusive, KB-3-1 tox inconclusive, HT1080 IDH1KD tx -19.5%, DT40 TDP1 no CPT inconclusive and KB-V1 MDR tox inactive.
Screening Cc1cccc(-n2c(O)c(C=Nc3ccc(Br)cn3)c(=O)[nH]c2=O)c1 returned HT1080NT lethal 12.6%, DT40 TDP1 CPT 10.3µM*, KB-3-1 tox inactive, HT1080 IDH1KD tx 5.1%, DT40 TDP1 no CPT 16.4µM* and KB-V1 MDR tox inactive.
`CSc1ccc(/C=C/c2nc3ccccc3c(=O)n2-c2cccc(Cl)c2C)cc1` gave DT40 TDP1 CPT inconclusive, KB-3-1 tox inactive, DT40 TDP1 no CPT inconclusive and KB-V1 MDR tox inactive.
Screening COC(=O)C1=C(c2ccc(C(C)=O)cc2)C[C@@H]2CC[C@H]1N2C(=O)NCc1ccc(C(F)(F)F)cc1 returned HT1080NT lethal -1.8%, DT40 TDP1 CPT inconclusive, KB-3-1 tox inactive, HT1080 IDH1KD tx 0.5%, DT40 TDP1 no CPT inconclusive and KB-V1 MDR tox inactive.
`CC(=O)OC1CC(OC2C(O)CC(OC3C(O)CC(OC4CCC5(C)C(CCC6C5CCC5(C)C(C7=CC(=O)OC7)CCC65O)C4)OC3C)OC2C)OC(C)C1OC1OC(CO)C(O)C(O)C1O` (stereo not given) gave HT1080NT lethal 0.082µM*, DT40 TDP1 CPT 0.581µM*, KB-3-1 tox inconclusive, HT1080 IDH1KD tx 0.0517µM*, DT40 TDP1 no CPT 0.411µM* and KB-V1 MDR tox 0.411µM*.
`Cc1ccccc1OCCN=Cc1c(O)n(C)c(=O)n(C)c1=O` gave HT1080NT lethal 1.8%, DT40 TDP1 CPT inconclusive, KB-3-1 tox inactive, HT1080 IDH1KD tx -17.3%, DT40 TDP1 no CPT 20.6µM* and KB-V1 MDR tox inconclusive.
COc1ccc(C(=O)Oc2c(CN3CCOCC3)cc(Cl)c3cccnc23)cc1OC was read as HT1080NT lethal 21.1%, DT40 TDP1 CPT 5.01µM*, KB-3-1 tox inconclusive, HT1080 IDH1KD tx 9.8%, DT40 TDP1 no CPT 5.62µM* and KB-V1 MDR tox inconclusive.
Screening Cc1cccc(CC(c2cccc(C)c2)N(C)C)c1 (stereo not given) returned HT1080NT lethal 1.5%, DT40 TDP1 CPT -23.6%, KB-3-1 tox inactive, HT1080 IDH1KD tx 7.7%, DT40 TDP1 no CPT -16.8% and KB-V1 MDR tox inactive.
`CN(C)C(=O)Oc1ccc(Br)c2ccccc12` gave HT1080NT lethal -2.8%, DT40 TDP1 CPT inconclusive, KB-3-1 tox inactive, HT1080 IDH1KD tx -8.7%, DT40 TDP1 no CPT 2.1% and KB-V1 MDR tox inactive.
Screening CCOP(=O)(OCC)C(NS(=O)(=O)c1ccccc1)C(Cl)(Cl)Cl (stereo not given) returned HT1080NT lethal -9.3%, DT40 TDP1 CPT 0.7%, KB-3-1 tox inactive, HT1080 IDH1KD tx 3.4%, DT40 TDP1 no CPT -20.0% and KB-V1 MDR tox inactive.
Screening CN(C)C1(CNC(=O)c2ccc(NS(=O)(=O)c3ccc(Cl)c(Cl)c3)cc2)CCCCC1 returned HT1080NT lethal -11.1%, DT40 TDP1 CPT inconclusive, KB-3-1 tox inactive, HT1080 IDH1KD tx -15.0%, DT40 TDP1 no CPT inconclusive and KB-V1 MDR tox inactive.
For C[C@@H]1CN([C@H](C)CO)C(=O)CCCn2nncc2CO[C@@H]1CN(C)C(=O)Oc1ccc2ccccc2c1 the results were HT1080NT lethal 1.7%, DT40 TDP1 CPT 8.3%, KB-3-1 tox inactive, HT1080 IDH1KD tx -2.1%, DT40 TDP1 no CPT 8.2µM* and KB-V1 MDR tox inactive.
For CC1CN(c2ccccn2)C(C)CN1C(=O)C(O)(c1ccccc1)c1ccccc1 (stereo not given) the results were HT1080NT lethal -18.4%, DT40 TDP1 CPT 29.1µM*, KB-3-1 tox inactive, HT1080 IDH1KD tx -10.6%, DT40 TDP1 no CPT 23.1µM* and KB-V1 MDR tox inactive.
